# From PubChem BioAssay
# A selection: hits, their analogues and other compounds. The true share with any hit is near 5.4%.
# Calb FLC: affects C. albicans growth with fluconazole; C. albicans CaCi-2 (fluconazole-resistant clinical isolate) + fluconazole, Alamar Blue growth, 48 h; growth inhibition, % (concentration not given with the values); 0.57% of 300,000 active;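 active = growth inhibition above about 58% in most replicates, limit read from the data, passing the limit was not always enough; inconclusive = exactly half the replicates above a set limit; inactive = most replicates below a set limit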;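 also: all wells also contain fluconazole at 8 µg/ml as a sub-toxic cotreatment; 0% = median of DMSO wells and 100% = median of geldanamycin control wells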
# SKKanGAS inh: SKKanGAS growth inhibition; inhibition, % at 7.5 µM; AID 1662; S. pyogenes SKKanGAS, kanamycin growth, BacTiter-Glo, 6 h; 1.3% of 300,000 active;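 active = mean replicate score, as percent of positive control median, at least 50; inconclusive = mean below 50 but one replicate at or above 50; inactive = mean and every replicate below 50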;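 also: strain carries kanamycin resistance gene driven by streptokinase promoter and grows in 40 µg/ml kanamycin; loss of luminescence reflects streptokinase promoter inhibition or plain growth inhibition; 0% = median of DMSO wells and 100% = positive control at its reference dose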
# Beta cell apopt: beta cell apoptosis inhibition; protection from apoptosis, % (test concentration not listed); INS-1E cytokine-induced death, ATP luminescence, 48 h; percent of positive-control rescue, neutral wells zero; 0.8% of 300,000 active;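 active = Every replicate reaches about 75%, or at least half do and their mean reaches it too, limit read from the data; inconclusive = At least half of replicates reach the limit but their mean does not; inactive = Under half of replicates reach the limit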;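 also: 0% = cytokine-treated negative control wells and 100% = positive control rescue; higher means more ATP so stronger rescue from cytokine killing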
# MPTP inh: permeability transition pore inhibition; isolated mouse mitochondria, Ca2+ swelling absorbance, 30 min; inhibition, % at 10 µM; 1.4% of 360,000 active;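 active = inhibition of 50% or more, scaled per plate between neutral and stimulator controls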;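 also: 0% = DMSO wells given calcium and 100% = 1 mM EGTA wells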
# Mdm2 MdmX PPI: disrupts the human Mdm2-MdmX interaction | 3% of 330,000 active | AID 485346 | O15151+Q00987 | SaOS-2 split-luciferase Mdm2/MdmX complementation, luminescence | inhibition, % at 8 µM;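 active = inhibition of at least 50% at 8 µM in the primary screen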
# Target sequence (O15151 whole entry, looked up): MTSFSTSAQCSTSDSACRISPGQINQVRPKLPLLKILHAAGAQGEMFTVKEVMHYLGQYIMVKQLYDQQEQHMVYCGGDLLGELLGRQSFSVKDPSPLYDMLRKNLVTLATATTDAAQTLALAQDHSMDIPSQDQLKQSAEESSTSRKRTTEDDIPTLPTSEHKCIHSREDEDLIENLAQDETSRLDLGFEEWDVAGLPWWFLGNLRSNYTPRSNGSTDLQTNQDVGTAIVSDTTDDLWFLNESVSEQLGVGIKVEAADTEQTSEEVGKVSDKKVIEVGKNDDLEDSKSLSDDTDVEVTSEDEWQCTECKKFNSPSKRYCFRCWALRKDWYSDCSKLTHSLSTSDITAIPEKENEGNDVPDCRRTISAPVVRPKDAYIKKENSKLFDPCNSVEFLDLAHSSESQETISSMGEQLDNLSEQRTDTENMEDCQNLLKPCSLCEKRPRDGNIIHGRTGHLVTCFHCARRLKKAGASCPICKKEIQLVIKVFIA
# Target sequence (Q00987 whole entry, looked up): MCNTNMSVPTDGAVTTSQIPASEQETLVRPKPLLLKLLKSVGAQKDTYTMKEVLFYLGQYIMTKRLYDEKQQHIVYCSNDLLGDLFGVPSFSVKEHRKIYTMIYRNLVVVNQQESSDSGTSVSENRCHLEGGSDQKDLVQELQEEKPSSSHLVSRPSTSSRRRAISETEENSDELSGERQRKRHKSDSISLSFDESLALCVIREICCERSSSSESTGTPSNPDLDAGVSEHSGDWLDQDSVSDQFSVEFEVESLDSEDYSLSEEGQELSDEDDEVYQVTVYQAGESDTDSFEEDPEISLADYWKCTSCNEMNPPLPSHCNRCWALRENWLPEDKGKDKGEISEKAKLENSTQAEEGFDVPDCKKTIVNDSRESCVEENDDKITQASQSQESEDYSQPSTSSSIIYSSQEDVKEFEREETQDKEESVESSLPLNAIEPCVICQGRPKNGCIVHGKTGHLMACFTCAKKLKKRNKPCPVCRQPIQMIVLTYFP
# CSC inhib: blocks cancer stem cells. inhibition, % at 7.5 µM. 1.1% of 300,000 active. AID 2717. cancer stem cell-like cells viability, luminescence; in the data active = inhibition above about 75%; inconclusive = no clear call, values can overlap the other calls; tested in HMLE shEcad cells
# MPTP counter: Rhodamine 123 counter-screen of mitochondrial pore hits; shares compounds with MPTP inh; isolated mitochondria, membrane potential, Rhodamine 123 fluorescence; inhibition, % at 10 µM; 78% of 5,000 active; in the data active = inhibition above about 22%;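 also: 0% = DMSO vehicle and 100% = positive control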
# MPTP swell DR: dose response confirmation of mitochondrial permeability transition pore inhibitors | isolated mitochondria swelling, absorbance | 58% of 780 active | shares compounds with MPTP inh | IC50, µM | AID 651561; in the data active = IC50 below about 20 µM
# MPTP cs DR: MPTP inhibitor counter-screen activity, dose response; shares compounds with MPTP inh; isolated mitochondria counterscreen, fluorescence read-out; IC50, µM; 49% of 780 active; AID 651564; in the data active = IC50 below about 80 µM
# * = called active by the depositor; i = inactive; ? = inconclusive; . = not tested or not shown.
SMILES,Calb FLC,SKKanGAS inh,Beta cell apopt,MPTP inh,Mdm2 MdmX PPI,CSC inhib,MPTP counter,others
O=C(Nc1ccc(S(=O)(=O)NC2=NCCCCC2)cc1)c1cc(F)c(F)cc1Cl,.,.,.,-1,15,.,.,
CCCCn1c(N)c(N(CCOC)C(=O)c2cc(-c3ccncc3)nc3ccccc23)c(=O)[nH]c1=O,3,10,.,0,21,-11,.,
Cc1ccc(NC(=O)Cn2c(=O)oc3cc(S(=O)(=O)N4CCC(C)CC4)ccc32)cc1C,-1,2,76*,70*,17,-1,90*,
COc1cc(C)ccc1OCCCCOc1ccccc1C(C)=O,3,10,5,95*,-2,3,85*,
COc1cnc(-c2ccccc2)nc1Oc1ccccc1C,-4,7,-3,1,10,3,.,
Cc1ccc(NC(=S)Nc2ccc(C(C)C)cc2)cc1S(=O)(=O)N1CCCCCC1,-2,56*,27,103*,0,75*,78*,
O=C(c1ccc(O)c(Br)c1)c1cc(Br)ccc1O,.,.,.,94*,.,.,93*,
C=CCC[C@@H](Cc1ccc(F)cc1)C(=O)OC[C@H](Cc1c[nH]c2ccccc12)NC(=O)[C@@H](CC=C)CC(=O)N[C@@H](CO)Cc1ccccc1,.,.,1,-2,35,7,.,
CN(C)CCC1Sc2ccccc2Oc2ccccc21 (configuration not stated),-1,1,-15,14,-6,-20,.,
Nc1nc2ccccc2cc1C(=O)NCCCCc1ccccc1,.,.,.,94*,.,.,104*,
O=C(Cn1c(CO)nc2ccccc21)NCCc1ccccc1,2,4,-2,2,-1,-8,.,
COC(=O)/C=C1\OCc2cc(C)ccc21,.,.,.,2,.,.,.,
COc1ccccc1CCN1CCCC(CN(C)C(=O)CCC(N)=O)C1 (configuration not stated),15,2,0,0,6,7,.,
CCOCCOC(=O)c1[nH]c2c(c1C)C(=O)CC(c1cc(OC)c(OC)c(OC)c1)C2 (configuration not stated),-3,-4,25,1,19,-17,.,
OCc1ccc(-c2cncc3nccn23)cc1,.,.,.,-1,.,.,.,
O=C(NCc1ccc(F)cc1)c1cc(C2CCCN(C(=O)c3ccccn3)C2)on1 (configuration not stated),.,.,.,1,.,.,.,
Cc1nn(C)c(Cl)c1NC(=O)OCc1ccc(Cl)cc1Cl,-6,-1,38,87*,28,-8,92*,
O=C(OCc1ccc(Br)cc1)c1cc([N+](=O)[O-])ccc1N1CCOCC1,.,.,.,2,.,.,.,
COc1ccc(CN(C)S(=O)(=O)c2nnc(NC(=O)c3ccccc3)s2)cc1OC,-11,26,9,1,30,21,.,
COc1cc(NC(=O)N2CCNC2=O)cc(C(=O)Nc2cccc(C(F)(F)F)c2)c1,3,-8,14,0,38,60,.,
O=c1oc2ccccc2c(NCc2ccccc2F)c1[N+](=O)[O-],15,-3,-12,-6,7,-5,.,
COc1ccc(CCNc2cc(C)nc3c(-c4ccccc4)c(C)nn23)cc1OC,-7,2,-14,2,17,53,.,
O=C(Cc1csc(NC(=O)Nc2cccc(Cl)c2)n1)NC1CCCC1,-6,31,.,79*,37,-11,73*,
CN1CCN(c2ccccc2NC(=O)c2cccc([N+](=O)[O-])c2)CC1,-10,-4,0,-3,2,.,.,
CC(=O)c1cccc(NC(=O)c2ccc(-c3c(C)noc3C)c3ccoc23)c1,.,.,.,-1,.,.,.,
SMILES,Calb FLC,SKKanGAS inh,Beta cell apopt,MPTP inh,Mdm2 MdmX PPI,CSC inhib,MPTP counter,others
C=CC[C@]12C=C(OC)C(=O)C(OC)=C1O[C@@H](c1ccc3c(c1)OCO3)[C@H]2C,8,1,-3,0,0,-11,.,
CCOc1cc(/C=C(/C#N)c2nc3ccccc3[nH]2)ccc1Oc1ccc([N+](=O)[O-])cn1,16,13,24,83*,49,5,45*,
COc1ccc(NS(=O)(=O)c2ccc3c(c2)Cc2ccccc2-3)cn1,2,-1,3,84*,28,15,87*,
COCCn1c(C)cc(C(=O)CSc2nc3ccccc3c(=O)[nH]2)c1C,-6,10,23,64*,-45,-6,14,MPTP swell DR=i;MPTP cs DR=45*
O=C1/C(=C\c2ccc(O)cc2)SC(=S)N1/N=C/c1ccc(O)cc1,-2,12,2,96*,0,6,78*,
CN(C(=O)c1ccc(NC(=O)Cc2cccc([N+](=O)[O-])c2)cc1)C1CCCC1,.,.,-14,1,15,-14,.,
O=C(Nc1ccc(OC(=O)c2ccco2)cc1)c1ccco1,-2,3,-1,-1,-12,-8,.,
Cc1ccc(NC(=O)Nc2cnc3ccccc3c2)cc1,6,11,10,87*,-190,9,71*,
Cc1ccc(-n2nnnc2SCC(=O)NC2CCS(=O)(=O)C2)c(C)c1 (configuration not stated),.,.,.,1,1,.,.,
CC(=O)NCC(=O)OCC(=O)c1ccc2ccccc2c1,1,-4,.,-4,19,-5,.,
CSCCC(NC(N)=O)C(=O)Nc1ccc(F)c(Cl)c1 (configuration not stated),3,15,1,64*,-4,-11,80*,
N#C/C(=C/c1ccc(Sc2nc3ccccc3[nH]2)o1)c1cccc(F)c1,8,-1,-3,85*,22,54,87*,
COc1ccccc1C1CCN(c2cc(O)ccc2[N+](=O)[O-])CC1,-1,20,0,86*,-6,19,78*,
O=C(Cc1cccs1)Nc1nc(-c2ccc(F)cc2F)cs1,-48,9,5,73*,-9,.,91*,
Cc1c(C)c(C)c(CO/N=C/c2cccs2)c(C)c1C,-4,-6,.,2,18,.,.,
COc1ccc(N2CCN(C(=O)Nc3cccc(C(F)(F)F)c3)CC2)cc1,-2,-4,5,0,-4,19,.,
COc1ccc(CCNC(=O)c2ccc3c(c2)OCCO3)cc1,-22,9,-3,-2,-64,-1,.,
Cc1ccc(S(=O)(=O)NCc2ccncc2)cc1C,29,-2,90*,77*,15,-11,76*,
CCOC(=O)[C@@H]1[C@H]2COc3cc(OC)ccc3[C@H]2N2C(=O)N(c3ccc(Br)cc3)C(=O)[C@]12C,.,.,-2,2,3,-9,.,
